# Experimental data reported in publication PMC10668032, “Altered binding affinity of SIX1-Q177R correlates with enhanced WNT5A and WNT pathway effector expression in Wilms tumor”.
# Over roughly 33,000 sequences, “e-score” has its median near -0.053; the highest 2% begin near 0.38. Many of the other results were omitted from the sample, so the highest values are more common in it than they were.
# Target: T1, SIX1 homeodomain (reference allele) (human, UniProt Q15475 108-198)
# T1 sequence: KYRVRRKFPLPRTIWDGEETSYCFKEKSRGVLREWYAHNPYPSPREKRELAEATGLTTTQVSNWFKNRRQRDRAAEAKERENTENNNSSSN
# Assay: universal protein binding microarray; Universal all-10-mer PBM (8x60K, AMADID 030236), 300 nM GST-tagged protein, Alexa Fluor 488 anti-GST; buffer, salt, pH and temperature not stated (as in Berger); high values mean tight binding
# Conditions: protein: ivt; tags: N-terminal GST; dsDNA, one strand shown
# Method in brief: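 After in vitro transcription/translation, GST-tagged homeodomains were quantified against a recombinant GST standard curve by anti-GST western blot. They were then placed in duplicate at 300 nM final concentration on universal 'all 10-mer' protein binding microarrays of 8×60K format.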
row,Sequence,binding signal
1,GATAGGAC,0.22 ± 0.0517 E-score
2,TATCTGAA,0.153 ± 0.0196 E-score
3,CTACTGTA,0.165 ± 0.0781 E-score
4,ATATAACC,0.177 ± 0.0584 E-score
5,CTATCCGC,0.3601 ± 0.000778 E-score
6,ATCACCGG,0.291 ± 0.0263 E-score
7,ATTGGATA,0.297 ± 0.05 E-score
8,GATAGCAA,0.202 ± 0.0434 E-score
9,CGATCACC,0.34 ± 0.0407 E-score
10,TCAGATGA,0.3071 ± 0.00299 E-score
11,CCATACCC,0.274 ± 0.0803 E-score
12,GAATACCC,0.368 ± 0.0333 E-score
13,AATGGTGT,0.287 ± 0.00727 E-score
14,TACGTATA,0.272 ± 0.0445 E-score
15,ATCATGAT,0.3975 ± 0.000976 E-score
16,ATCTACTC,0.297 ± 0.0368 E-score
17,GGGATTAC,0.167 ± 0.011 E-score
18,GTATCGGA,0.451 ± 0.0142 E-score
19,AGTAAGAT,0.191 ± 0.00535 E-score
20,ATGGGATC,0.368 ± 0.0389 E-score
21,GGATTCGA,0.212 ± 0.0426 E-score
22,GCGTATAC,0.295 ± 0.011 E-score
23,AATGTATA,0.259 ± 0.0211 E-score
24,ACTGATCA,0.181 ± 0.00344 E-score
25,CGGACACC,0.3658 ± 0.00136 E-score

row,Sequence,binding signal
1,GATATTAA,0.31 ± 0.0894 E-score
2,GCATCTCA,0.186 ± 0.00338 E-score
3,CGGATAGA,0.355 ± 0.012 E-score
4,CAGGATGA,0.183 ± 0.0851 E-score
5,ATATCGAC,0.379 ± 0.00832 E-score
6,ATACGTCG,0.284 ± 0.0738 E-score
7,ACATATAG,0.162 ± 0.052 E-score
8,ATGCCAGG,0.161 ± 0.00747 E-score
9,ATGTGGTA,0.151 ± 0.00476 E-score
10,ATCTGTCC,0.29 ± 0.0606 E-score
11,AAGATACT,0.295 ± 0.0825 E-score
12,ATAGACAC,0.285 ± 0.0262 E-score
13,GATCAGAC,0.249 ± 0.0505 E-score
14,ATGATCCA,0.391 ± 0.0192 E-score
15,AATCCCCC,0.261 ± 0.00738 E-score
16,AGACGGAT,0.402 ± 0.0158 E-score
17,TACTCGGA,0.162 ± 0.0415 E-score
18,ATCAAGGG,0.258 ± 0.0527 E-score
19,CCAGGGTA,0.221 ± 0.0174 E-score
20,AGATACTC,0.402 ± 0.0473 E-score
21,ATCGTTGC,0.202 ± 0.04 E-score
22,TATCTCAA,0.329 ± 0.0572 E-score
23,AGGGATTA,0.305 ± 0.032 E-score
24,TGGCATAA,0.177 ± 0.0236 E-score
25,CCGTATCC,0.438 ± 0.0211 E-score

row,Sequence,binding signal
1,CAAGGATC,0.351 ± 0.0137 E-score
2,GAGCCGGA,0.166 ± 0.0429 E-score
3,CCGGAGAC,0.184 ± 0.00939 E-score
4,AACCGTAT,0.275 ± 0.0195 E-score
5,CGCTATAC,0.254 ± 0.0251 E-score
6,CAGCGATA,0.359 ± 0.0421 E-score
7,GACACCGC,0.398 ± 0.0204 E-score
8,ATGATAGC,0.379 ± 0.0583 E-score
9,CCTGTATC,0.365 ± 0.02 E-score
10,ATATCCGG,0.4206 ± 0.00416 E-score
11,ATCTTGCA,0.216 ± 0.0388 E-score
12,ATACCATC,0.384 ± 0.0257 E-score
13,AATACGTA,0.237 ± 0.0731 E-score
14,CATCGGGA,0.164 ± 0.0507 E-score
15,GTATGAGA,0.167 ± 0.0275 E-score
16,AGGTGTGA,0.204 ± 0.0237 E-score
17,AATACCCT,0.384 ± 0.0168 E-score
18,ATACCGGC,0.319 ± 0.00766 E-score
19,CAGAGATA,0.27 ± 0.0194 E-score
20,GATAGTCC,0.24 ± 0.023 E-score
21,CCGGATAC,0.4414 ± 0.00339 E-score
22,ACATATCG,0.389 ± 0.0479 E-score
23,ATGCAGTG,0.153 ± 0.121 E-score
24,GATACTGA,0.42285 ± 0.000276 E-score
25,AGCCGTAT,0.292 ± 0.018 E-score

row,Sequence,binding signal
1,ACCTATCA,0.336 ± 0.0088 E-score
2,AGACGGCA,0.197 ± 0.0126 E-score
3,GGTAATAC,0.297 ± 0.025 E-score
4,CCGGTGTC,0.431 ± 0.0182 E-score
5,GGTATCCA,0.464 ± 0.0172 E-score
6,ATCCTGGG,0.235 ± 0.00999 E-score
7,GACAGATC,0.286 ± 0.0143 E-score
8,GATACACA,0.3539 ± 0.00325 E-score
9,ATGAGAAG,0.176 ± 0.0788 E-score
10,ACACCCCA,0.365 ± 0.0445 E-score
11,AGATCGGC,0.216 ± 0.0174 E-score
12,TATCTTCA,0.251 ± 0.0591 E-score
13,CGTATACG,0.317 ± 0.065 E-score
14,ATCTATCC,0.372 ± 0.0185 E-score
15,ATCAACGA,0.201 ± 0.0401 E-score
16,ATACAGGA,0.228 ± 0.0565 E-score
17,AGATCGCC,0.288 ± 0.0356 E-score
18,CGATATGA,0.311 ± 0.0729 E-score
19,AATACCCC,0.4268 ± 0.000757 E-score
20,ATACACCA,0.389 ± 0.0166 E-score
21,TATCTCCA,0.282 ± 0.0362 E-score
22,ATCCCTTC,0.303 ± 0.0125 E-score
23,AGTGATAT,0.451 ± 0.0283 E-score
24,ATCGCTGG,0.23 ± 0.00422 E-score
25,AATCCGCG,0.1997 ± 0.000431 E-score

row,Sequence,binding signal
1,ATGCAATA,0.192 ± 0.0352 E-score
2,CGATACCC,0.4916 ± 0.00317 E-score
3,GATCGCAC,0.253 ± 0.0507 E-score
4,ACACCGCC,0.321 ± 0.0533 E-score
5,CGTTAGTA,0.194 ± 0.00764 E-score
6,ATACGTAC,0.336 ± 0.0217 E-score
7,TAGGGAGA,0.177 ± 0.0683 E-score
8,ACCCGGAG,0.194 ± 0.0529 E-score
9,AGACACCA,0.329 ± 0.0244 E-score
10,AATAATAC,0.345 ± 0.0992 E-score
11,AACAGTAT,0.196 ± 0.107 E-score
12,CTGTATGA,0.187 ± 0.0219 E-score
13,AGGATCCA,0.346 ± 0.0238 E-score
14,CGGGTGGA,0.236 ± 0.0891 E-score
15,ATCTAATA,0.237 ± 0.0442 E-score
16,ACCCGGCT,0.22 ± 0.0443 E-score
17,TAATACCA,0.37 ± 0.0315 E-score
18,ACGATATC,0.454 ± 0.0379 E-score
19,ATCCGCGA,0.259 ± 0.011 E-score
20,ATAGCGGA,0.227 ± 0.0403 E-score
21,CCCGGATA,0.424 ± 0.0139 E-score
22,AGCGTATC,0.411 ± 0.0267 E-score
23,TATCCACA,0.326 ± 0.0288 E-score
24,TATCCTCA,0.37 ± 0.037 E-score
25,CCGTATCG,0.457 ± 0.0169 E-score

row,Sequence,binding signal
1,ATTATCAA,0.165 ± 0.0524 E-score
2,CGATCGCC,0.257 ± 0.026 E-score
3,ATACTTCG,0.304 ± 0.058 E-score
4,ATAGCTTA,0.214 ± 0.0605 E-score
5,ATACTTAA,0.19 ± 0.132 E-score
6,GAACACCC,0.205 ± 0.0407 E-score
7,CGATCATA,0.276 ± 0.0116 E-score
8,GATCAAGA,0.191 ± 0.0318 E-score
9,TCACCCGA,0.157 ± 0.0682 E-score
10,ATACCTAT,0.398 ± 0.0488 E-score
11,ATCAGGAT,0.394 ± 0.00836 E-score
12,CGATCCCA,0.346 ± 0.0579 E-score
13,ATCGTGGG,0.163 ± 0.0327 E-score
14,AGATACAC,0.3801 ± 0.00099 E-score
15,ACCCGAGA,0.213 ± 0.00331 E-score
16,TCTCCAGA,0.165 ± 0.00783 E-score
17,CGTATCAA,0.466 ± 0.026 E-score
18,ACCCAATA,0.158 ± 0.0255 E-score
19,CTCTGATA,0.312 ± 0.08 E-score
20,CCGGAATA,0.162 ± 0.00262 E-score
21,AGATCATA,0.323 ± 0.00987 E-score
22,GAGTTATC,0.248 ± 0.0177 E-score
23,AATACTCA,0.255 ± 0.0524 E-score
24,ACAATACG,0.25 ± 0.0363 E-score
25,CAATGATA,0.418 ± 0.0312 E-score

row,Sequence,binding signal
1,CCTATACC,0.311 ± 0.00556 E-score
2,ATAGCCAA,0.218 ± 0.0447 E-score
3,GTATAGAC,0.276 ± 0.00412 E-score
4,ACATATCA,0.446 ± 0.0429 E-score
5,CGAGATCA,0.287 ± 0.035 E-score
6,CGAGTATA,0.29 ± 0.0819 E-score
7,AAGATACA,0.265 ± 0.0451 E-score
8,ATATGAAT,0.19 ± 0.0448 E-score
9,ACTATATC,0.367 ± 0.0339 E-score
10,CTCGATAC,0.41 ± 0.0184 E-score
11,TATTGCGA,0.232 ± 0.0343 E-score
12,CATCATAC,0.151 ± 0.0343 E-score
13,GTGTCCCA,0.204 ± 0.0515 E-score
14,GACCGATA,0.352 ± 0.0178 E-score
15,TCAGCTCA,0.162 ± 0.0286 E-score
16,TATCACCA,0.42 ± 0.031 E-score
17,GGGCTATA,0.2005 ± 0.00146 E-score
18,TAAAGATA,0.167 ± 0.162 E-score
19,AGATACGA,0.279 ± 0.0423 E-score
20,ACAGGGTA,0.267 ± 0.0137 E-score
21,GTATCTAA,0.374 ± 0.0214 E-score
22,ATATACCA,0.326 ± 0.0157 E-score
23,GTCTAGTA,0.158 ± 0.0279 E-score
